# Experimental data taken from ChEMBL document CHEMBL2218924, “A broad activity screen in support of a chemogenomic map for kinase signalling research and drug discovery” (Biochem J, 2013).
# Experiments:
# [1] = target: T1, Mitogen-activated protein kinase 12 (Homo sapiens) (UniProt P53778); details: at 1 µM
# T1 sequence (whole entry): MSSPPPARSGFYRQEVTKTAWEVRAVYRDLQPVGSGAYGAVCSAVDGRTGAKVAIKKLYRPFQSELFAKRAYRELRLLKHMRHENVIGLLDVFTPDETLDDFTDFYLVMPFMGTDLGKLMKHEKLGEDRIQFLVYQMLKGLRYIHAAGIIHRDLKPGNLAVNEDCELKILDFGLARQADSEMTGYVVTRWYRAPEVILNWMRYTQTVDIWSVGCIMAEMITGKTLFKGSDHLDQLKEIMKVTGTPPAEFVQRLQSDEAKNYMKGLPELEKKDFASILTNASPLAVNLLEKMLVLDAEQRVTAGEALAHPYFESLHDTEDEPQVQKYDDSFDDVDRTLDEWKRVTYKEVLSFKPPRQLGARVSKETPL
# [2] = target: T1, Mitogen-activated protein kinase 12 (Homo sapiens); details: at 10 µM
# [3] = target: T2, Serine/threonine-protein kinase Sgk3 (Homo sapiens) (UniProt Q96BR1); details: at 1 µM
# T2 sequence (whole entry): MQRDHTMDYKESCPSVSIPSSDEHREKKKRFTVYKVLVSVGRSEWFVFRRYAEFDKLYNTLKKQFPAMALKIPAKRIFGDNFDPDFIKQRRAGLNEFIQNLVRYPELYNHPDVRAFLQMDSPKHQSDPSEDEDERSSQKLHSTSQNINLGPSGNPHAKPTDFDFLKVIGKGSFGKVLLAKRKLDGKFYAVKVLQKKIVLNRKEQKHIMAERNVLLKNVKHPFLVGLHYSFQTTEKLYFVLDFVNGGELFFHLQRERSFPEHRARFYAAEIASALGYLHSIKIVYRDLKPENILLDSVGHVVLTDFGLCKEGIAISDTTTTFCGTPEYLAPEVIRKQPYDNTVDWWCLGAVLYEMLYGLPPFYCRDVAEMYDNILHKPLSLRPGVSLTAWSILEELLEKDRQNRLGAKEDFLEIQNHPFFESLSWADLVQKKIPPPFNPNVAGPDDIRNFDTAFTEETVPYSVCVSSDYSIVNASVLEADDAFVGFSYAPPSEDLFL
# [4] = target: T3, Serine/threonine-protein kinase Sgk1 (Homo sapiens) (UniProt O00141); details: at 1 µM
# T3 sequence (whole entry): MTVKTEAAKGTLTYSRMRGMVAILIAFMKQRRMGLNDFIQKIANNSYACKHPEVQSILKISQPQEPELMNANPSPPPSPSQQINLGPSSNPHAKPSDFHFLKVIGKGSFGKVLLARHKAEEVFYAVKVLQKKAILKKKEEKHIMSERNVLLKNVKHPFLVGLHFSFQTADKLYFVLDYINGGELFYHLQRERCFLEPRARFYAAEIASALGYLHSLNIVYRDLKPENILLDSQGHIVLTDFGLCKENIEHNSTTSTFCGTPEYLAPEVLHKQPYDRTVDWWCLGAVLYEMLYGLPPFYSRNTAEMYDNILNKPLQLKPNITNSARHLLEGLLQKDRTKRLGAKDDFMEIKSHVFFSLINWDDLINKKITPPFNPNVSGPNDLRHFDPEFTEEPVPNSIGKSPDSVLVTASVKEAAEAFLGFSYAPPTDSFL
# [5] = target: T3, Serine/threonine-protein kinase Sgk1 (Homo sapiens); details: at 10 µM
# [6] = target: T4, Serine/threonine-protein kinase Sgk2 (Homo sapiens) (UniProt Q9HBY8); details: at 1 µM
# T4 sequence (whole entry): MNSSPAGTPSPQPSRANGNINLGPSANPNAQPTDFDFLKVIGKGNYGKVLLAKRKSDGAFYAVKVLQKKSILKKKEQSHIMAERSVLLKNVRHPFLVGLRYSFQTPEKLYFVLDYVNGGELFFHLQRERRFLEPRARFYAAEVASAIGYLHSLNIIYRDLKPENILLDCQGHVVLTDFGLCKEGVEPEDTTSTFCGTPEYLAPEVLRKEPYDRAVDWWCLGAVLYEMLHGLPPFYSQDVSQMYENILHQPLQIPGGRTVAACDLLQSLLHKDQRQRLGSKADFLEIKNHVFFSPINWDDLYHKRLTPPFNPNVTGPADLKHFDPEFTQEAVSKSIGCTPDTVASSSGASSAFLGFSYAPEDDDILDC
# [7] = target: T4, Serine/threonine-protein kinase Sgk2 (Homo sapiens); details: at 10 µM
# [8] = target: T2, Serine/threonine-protein kinase Sgk3 (Homo sapiens); details: at 10 µM
# [9] = target: Serine/threonine-protein kinase SIK1 (Homo sapiens) (UniProt P57059); details: at 1 µM
# Chain of Serine/threonine-protein kinase SIK1 (Homo sapiens) (P57059 whole entry): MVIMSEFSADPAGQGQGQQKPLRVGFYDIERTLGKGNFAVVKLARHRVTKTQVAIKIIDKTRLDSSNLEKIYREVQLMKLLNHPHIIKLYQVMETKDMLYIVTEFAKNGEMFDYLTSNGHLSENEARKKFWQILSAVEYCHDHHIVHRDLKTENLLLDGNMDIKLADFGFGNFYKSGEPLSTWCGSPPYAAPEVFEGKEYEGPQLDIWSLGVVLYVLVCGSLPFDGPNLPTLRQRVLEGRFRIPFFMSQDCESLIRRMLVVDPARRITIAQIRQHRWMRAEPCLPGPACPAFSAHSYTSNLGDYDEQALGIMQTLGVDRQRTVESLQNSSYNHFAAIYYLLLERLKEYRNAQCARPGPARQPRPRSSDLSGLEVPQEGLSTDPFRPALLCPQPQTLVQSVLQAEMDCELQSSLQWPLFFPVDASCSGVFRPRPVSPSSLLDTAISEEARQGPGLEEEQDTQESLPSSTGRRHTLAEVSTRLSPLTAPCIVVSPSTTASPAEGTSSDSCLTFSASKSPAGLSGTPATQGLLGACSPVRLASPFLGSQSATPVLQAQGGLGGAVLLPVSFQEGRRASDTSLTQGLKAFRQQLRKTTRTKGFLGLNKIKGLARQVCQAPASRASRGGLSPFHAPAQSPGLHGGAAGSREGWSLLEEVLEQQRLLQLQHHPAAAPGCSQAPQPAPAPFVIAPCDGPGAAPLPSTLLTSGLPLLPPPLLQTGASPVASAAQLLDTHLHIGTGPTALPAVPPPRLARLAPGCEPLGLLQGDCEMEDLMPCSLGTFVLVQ
# [10] = target: Serine/threonine-protein kinase SIK1 (Homo sapiens) (UniProt P57059); details: at 10 µM
# [11] = target: SRSF protein kinase 1 (Homo sapiens) (UniProt Q96SB4); details: at 1 µM
# Chain of SRSF protein kinase 1 (Homo sapiens) (Q96SB4 whole entry): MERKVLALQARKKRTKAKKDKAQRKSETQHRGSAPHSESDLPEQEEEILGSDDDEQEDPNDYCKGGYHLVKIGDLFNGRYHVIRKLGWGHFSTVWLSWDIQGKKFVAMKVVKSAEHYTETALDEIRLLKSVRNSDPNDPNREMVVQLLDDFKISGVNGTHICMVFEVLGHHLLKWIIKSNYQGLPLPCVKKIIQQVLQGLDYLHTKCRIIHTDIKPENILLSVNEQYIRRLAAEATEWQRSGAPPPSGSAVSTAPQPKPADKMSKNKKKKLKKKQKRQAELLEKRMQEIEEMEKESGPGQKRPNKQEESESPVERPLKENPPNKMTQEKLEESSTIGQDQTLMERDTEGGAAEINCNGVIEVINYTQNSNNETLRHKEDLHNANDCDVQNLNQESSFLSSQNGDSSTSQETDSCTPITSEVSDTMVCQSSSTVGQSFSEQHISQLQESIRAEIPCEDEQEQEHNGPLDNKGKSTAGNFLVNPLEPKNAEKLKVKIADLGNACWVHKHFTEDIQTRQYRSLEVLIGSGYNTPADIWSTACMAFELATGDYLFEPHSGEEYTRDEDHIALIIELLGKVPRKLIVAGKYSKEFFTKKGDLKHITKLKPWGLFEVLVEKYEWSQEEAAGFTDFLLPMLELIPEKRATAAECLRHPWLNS
# [12] = target: SRSF protein kinase 1 (Homo sapiens) (UniProt Q96SB4); details: at 10 µM
# [13] = target: SRSF protein kinase 2 (Homo sapiens) (UniProt P78362); details: at 1 µM
# Chain of SRSF protein kinase 2 (Homo sapiens) (P78362 whole entry, looked up): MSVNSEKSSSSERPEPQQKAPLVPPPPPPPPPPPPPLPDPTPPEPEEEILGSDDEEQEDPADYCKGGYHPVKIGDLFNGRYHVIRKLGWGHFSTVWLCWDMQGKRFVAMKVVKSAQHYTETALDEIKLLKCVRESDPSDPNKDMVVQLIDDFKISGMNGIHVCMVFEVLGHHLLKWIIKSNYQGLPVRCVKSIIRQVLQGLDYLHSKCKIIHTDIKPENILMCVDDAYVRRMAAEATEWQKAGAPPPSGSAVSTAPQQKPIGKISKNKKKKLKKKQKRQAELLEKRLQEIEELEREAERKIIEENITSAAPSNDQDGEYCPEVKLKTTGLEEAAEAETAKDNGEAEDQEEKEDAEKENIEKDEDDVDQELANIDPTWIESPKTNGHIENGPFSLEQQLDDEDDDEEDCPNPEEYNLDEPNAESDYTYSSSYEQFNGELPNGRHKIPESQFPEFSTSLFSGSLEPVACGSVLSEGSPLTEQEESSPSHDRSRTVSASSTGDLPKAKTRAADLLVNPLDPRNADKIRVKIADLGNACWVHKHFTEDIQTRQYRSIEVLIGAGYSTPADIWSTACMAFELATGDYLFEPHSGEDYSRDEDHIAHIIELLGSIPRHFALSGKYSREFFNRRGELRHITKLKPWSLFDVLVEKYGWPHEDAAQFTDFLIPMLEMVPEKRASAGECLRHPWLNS
# [14] = target: SRSF protein kinase 2 (Homo sapiens) (UniProt P78362); details: at 10 µM
compound,measurement,setting,value
O=Nc1c(-c2c(O)[nH]c3ccccc23)[nH]c2ccccc12,residual activity,[1],95%
same,residual activity,[2],84%
same,residual activity,[3],89%
COc1cc2ncnc(Nc3ccc(Oc4ccccc4)cc3)c2cc1OC,residual activity,[1],108%
same,residual activity,[2],101%
same,residual activity,[3],110%
O=C1NC(=O)c2c1c1c3ccccc3[nH]c1n1cncc21,residual activity,[1],95%
same,residual activity,[2],87%
same,residual activity,[3],87%
Ic1cccc(CSc2nnc(-c3ccncc3)o2)c1,residual activity,[1],88%
same,residual activity,[2],93%
same,residual activity,[3],91%
Cn1cnc2cc3c(Nc4cccc(Br)c4)ncnc3cc21,residual activity,[1],104%
same,residual activity,[2],89%
same,residual activity,[3],107%
CCC(=O)Nc1ccc2ncnc(Nc3cccc(Br)c3)c2c1,residual activity,[1],101%
same,residual activity,[2],93%
same,residual activity,[3],105%
Cn1nc2c3c(cccc31)C(=O)c1ccccc1-2,residual activity,[1],99%
same,residual activity,[2],96%
same,residual activity,[3],79%
N#C/C(=C(\N)Sc1ccc(N)cc1)c1ccccc1C(F)(F)F,residual activity,[1],104%
same,residual activity,[2],105%
same,residual activity,[3],102%
CCCCc1c(-c2ccc(OC)cc2)[nH]c2nccnc12,residual activity,[1],103%
same,residual activity,[2],112%
same,residual activity,[3],100%
Cc1ccc(S(=O)(=O)/C=C/C#N)cc1,residual activity,[1],92%
same,residual activity,[2],92%
same,residual activity,[3],103%
O=C(c1ccccc1)c1ccc(N2CCOCC2)cc1O,residual activity,[1],100%
same,residual activity,[2],100%
same,residual activity,[3],97%
O=C(Nc1cccc(Nc2cc(Nc3cccc(C(F)(F)F)c3)ncn2)c1)C1CC1,residual activity,[1],94%
same,residual activity,[2],92%
same,residual activity,[3],96%
O=C1NC(=O)c2cc(Nc3ccc(F)cc3)c(Nc3ccc(F)cc3)cc21,residual activity,[1],99%
same,residual activity,[2],82%
same,residual activity,[3],96%
COc1ccc2c(c1)c(C1=C(c3c[nH]c4ccccc34)C(=O)NC1=O)cn2CCCN(C)C,residual activity,[1],100%
same,residual activity,[2],100%
same,residual activity,[3],96%
O=C1NC(=O)c2c1c1c3ccccc3[nH]c1c1[nH]c3cc(Br)ccc3c21,residual activity,[1],96%
same,residual activity,[2],88%
same,residual activity,[3],96%
COc1cc2ncnc(Nc3ccc(NC(=O)c4ccccc4)cc3)c2cc1OC,residual activity,[3],96%
N#CC(C#N)=C(N)/C(C#N)=C/c1ccc(O)cc1,residual activity,[2],92%
Oc1cccc(-c2nc(N3CCOCC3)c3oc4ncccc4c3n2)c1,residual activity,[2],86%
O=C1NC(=O)/C(=C\c2ccc3nccnc3c2)S1,residual activity,[1],100%
same,residual activity,[2],61%
same,residual activity,[3],114%
CNc1cc2c(Nc3cccc(Br)c3)ncnc2cn1,residual activity,[1],105%
same,residual activity,[2],95%
same,residual activity,[3],103%
Cc1cc2ncc(-c3ccccc3)nc2cc1C,residual activity,[1],100%
same,residual activity,[2],100%
same,residual activity,[3],108%
CC[n+]1c(/C=C/N(C)c2ccccc2)n(-c2ccccc2)c2ccc(-c3nc4ccccc4s3)cc21,residual activity,[1],111%
same,residual activity,[2],94%
same,residual activity,[3],99%
O=C(c1cc2cc(O)ccc2[nH]1)c1cc2cc(O)ccc2[nH]1,residual activity,[3],81%
Nc1ccc2ncnc(NCCc3ccc(Oc4ccccc4)cc3)c2c1,residual activity,[1],107%
same,residual activity,[2],108%
same,residual activity,[3],109%
CC(C)[C@H](CO)Nc1nc(Nc2cc(N)cc(Cl)c2)c2ncn(C(C)C)c2n1,residual activity,[3],98%
Nc1ncnc2c1cnn2-c1ccccc1,residual activity,[3],94%
CCN(CC)CCNC(=O)c1c(C)[nH]c(/C=C2\C(=O)Nc3ccc(Cl)cc32)c1C,residual activity,[3],115%
O=C1NC(=O)c2c1c1c3ccccc3n3c1c1c2c2ccccc2n1C1CCC3O1,residual activity,[4],53%
same,residual activity,[5],43%
same,residual activity,[6],77%
same,residual activity,[7],61%
same,residual activity,[3],98%
same,residual activity,[8],80%
same,residual activity,[9],123%
same,residual activity,[10],74%
same,residual activity,[11],92%
same,residual activity,[12],83%
CCN1/C(=C/C(C)=O)Sc2ccc(OC)cc21,residual activity,[3],100%
CCCCc1c(-c2ccc(O)cc2)[nH]c2nccnc12,residual activity,[3],98%
CC(=O)O/N=C1\C(=C2\C(=O)Nc3cc(Br)ccc32)Nc2ccccc21,residual activity,[1],94%
same,residual activity,[2],92%
same,residual activity,[3],114%
COc1ccc2c(c1)/C(=C/c1cnc[nH]1)C(=O)N2,residual activity,[7],32%
same,residual activity,[3],100%
same,residual activity,[8],53%
same,residual activity,[9],145%
same,residual activity,[10],48%
same,residual activity,[12],98%
O=C(O)c1ccc2c3c1cccc3c(=O)n1c3ccccc3nc21,residual activity,[1],106%
same,residual activity,[2],102%
same,residual activity,[3],105%
CC#CC(=O)Nc1cc2c(Nc3ccc(F)c(Cl)c3)ncnc2cn1,residual activity,[1],103%
same,residual activity,[2],95%
same,residual activity,[3],102%
CC(C)(C)n1nc(Cc2cccc3ccccc23)c2c(N)ncnc21,residual activity,[1],100%
same,residual activity,[2],98%
same,residual activity,[3],106%
c1cc(-c2cnn3cc(-c4ccc(OCCN5CCCCC5)cc4)cnc23)ccn1,residual activity,[5],66%
same,residual activity,[6],81%
same,residual activity,[7],48%
same,residual activity,[8],78%
same,residual activity,[9],43%
same,residual activity,[10],9%
O=C(Nc1nc2ccccc2n1CCN1CCOCC1)c1cccc([N+](=O)[O-])c1,residual activity,[3],108%
NC(=O)c1ccc2[nH]c(-c3ccc(Oc4ccc(Cl)cc4)cc3)nc2c1,residual activity,[1],93%
same,residual activity,[2],92%
same,residual activity,[3],107%
COc1ccc2c(c[n+](C)c3c4cc5c(cc4ccc23)OCO5)c1OC,residual activity,[2],94%
same,residual activity,[5],85%
same,residual activity,[6],130%
same,residual activity,[7],65%
same,residual activity,[8],79%
same,residual activity,[9],92%
same,residual activity,[12],98%
same,residual activity,[13],96%
same,residual activity,[14],96%
c1ccc(-c2n[nH]c3c2oc2ccccc23)cc1,residual activity,[3],94%
O=C1Nc2ccc(Cl)cc2/C1=C/c1cc(Cl)c(O)c(Cl)c1,residual activity,[3],95%
Cc1cncc2cccc(S(=O)(=O)N3CCCN(C(=O)CN)C[C@H]3C)c12,residual activity,[3],93%
Nc1nc(Nc2ccc(S(N)(=O)=O)cc2)nn1C(=O)c1c(F)cccc1F,residual activity,[2],67%
same,residual activity,[3],106%
